Compounds without any hit were thinned out: in the full panel of roughly 83,000, 20% have a hit.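 Percent growth is the endpoint: 0 to 100 indicates growth inhibition (40 means 60% inhibition), 0 means no net growth, and negative values indicate cell death.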 A number with no mark means an inactive call. Activity calls are given as the source filed them. Rule for the calls: active = growth percent below 10; inactive = the rest.
Key:
Test in all cases: NCI-60 one-dose screen, 48 h (100 = growth as untreated, 0 = no growth, -100 = all killed)
Conditions in all cases: 10 µM unless noted
HT29 colon = system: HT29 colon
SNB-75 CNS = system: SNB-75 CNS
SNB-19 CNS = system: SNB-19 CNS
PC-3 prostate = system: PC-3 prostate
SK-MEL-5 melanoma = system: SK-MEL-5 melanoma
SK-MEL-28 melanoma = system: SK-MEL-28 melanoma
SK-MEL-2 melanoma = system: SK-MEL-2 melanoma
UACC-62 melanoma = system: UACC-62 melanoma
LOX IMVI melanoma = system: LOX IMVI melanoma
U251 CNS = system: U251 CNS

## COc1ccc(C(=O)/C=C/c2ccc(OCc3ccc(Cl)cc3)c(OC)c2)cc1OC
HT29 colon
  growth: 63.7%
SNB-75 CNS
  growth: 74.8%
SNB-19 CNS
  growth: 72.3%
PC-3 prostate
  growth: 59.4%
SK-MEL-5 melanoma
  growth: 55.2%
SK-MEL-28 melanoma
  growth: 83.3%
SK-MEL-2 melanoma
  growth: 83.3%

## NS(=O)(=O)c1cccc(Nc2nc(SCC(=O)c3ccc([N+](=O)[O-])cc3)nc3ccccc23)c1
HT29 colon
  growth: 71.2%
SNB-75 CNS
  growth: 45.9%
SNB-19 CNS
  growth: 73.7%
PC-3 prostate
  growth: 24.2%
SK-MEL-5 melanoma
  growth: 7.52% (active)
UACC-62 melanoma
  growth: -12.7% (active)
SK-MEL-28 melanoma
  growth: 60.3%

## O=C(c1ccc(O)cc1)C1[C@H](c2ccc(Cl)cc2)[C@@H](c2ccccc2)NC12C(=O)Nc1ccc(Cl)cc12 (some centres undefined)
HT29 colon
  growth: 4.23% (active)
SNB-75 CNS
  growth: 46.2%
SNB-19 CNS
  growth: 63%
PC-3 prostate
  growth: 24.6%
SK-MEL-5 melanoma
  growth: 67.3%
UACC-62 melanoma
  growth: 53.6%
LOX IMVI melanoma
  growth: 26.8%
SK-MEL-28 melanoma
  growth: 76.2%
SK-MEL-2 melanoma
  growth: 57%

## N/C(=N\c1nc2c(Cl)cc(Cl)cc2s1)C(Cl)(Cl)Cl
HT29 colon
  growth: 8.65% (active)
SNB-75 CNS
  growth: 7.23% (active)
SNB-19 CNS
  growth: 46.8%
PC-3 prostate
  growth: 37.5%
SK-MEL-5 melanoma
  growth: 87%
UACC-62 melanoma
  growth: 40.3%
SK-MEL-28 melanoma
  growth: 54.9%
SK-MEL-2 melanoma
  growth: 80.5%

## C/C(=C(/c1ccc(Cl)cc1)c1ccc(OCCN)cc1)c1ccc(C)cc1
HT29 colon
  growth: 111%
SNB-75 CNS
  growth: 94.6%
SNB-19 CNS
  growth: 92.6%
PC-3 prostate
  growth: 94.6%
SK-MEL-5 melanoma
  growth: 106%
UACC-62 melanoma
  growth: 88.6%
LOX IMVI melanoma
  growth: 105%
SK-MEL-28 melanoma
  growth: 99.6%
SK-MEL-2 melanoma
  growth: 112%

## CC(C)(C)Nc1nc2c(OCCc3ccccc3)cccn2c1-c1ccc(Cl)cc1
HT29 colon
  growth: 24.2%
SNB-75 CNS
  growth: 51.7%
SNB-19 CNS
  growth: 19.7%
PC-3 prostate
  growth: 3.08% (active)
SK-MEL-5 melanoma
  growth: -71.6% (active)
UACC-62 melanoma
  growth: 11.1%
LOX IMVI melanoma
  growth: 2.87% (active)
SK-MEL-28 melanoma
  growth: 29.7%
SK-MEL-2 melanoma
  growth: -33.9% (active)

## CCOC(=O)c1csc(NC(=O)CSc2nc3sc4c(c3c(=O)n2-c2ccc(Cl)cc2)CCCC4)n1
HT29 colon
  growth: 122%
SNB-75 CNS
  growth: 86.2%
SNB-19 CNS
  growth: 96%
PC-3 prostate
  growth: 92.4%
SK-MEL-5 melanoma
  growth: 78%
UACC-62 melanoma
  growth: 85%
SK-MEL-28 melanoma
  growth: 105%
SK-MEL-2 melanoma
  growth: 105%

## Nc1c(C(=O)c2ccc(Br)cc2)oc2nc(-c3cnccn3)cc(-c3cccs3)c12
HT29 colon
  growth: 111%
SNB-75 CNS
  growth: 98.3%
SNB-19 CNS
  growth: 97.1%
PC-3 prostate
  growth: 96.3%
SK-MEL-5 melanoma
  growth: 98%
SK-MEL-28 melanoma
  growth: 107%
SK-MEL-2 melanoma
  growth: 113%

## CCOc1ccc2nc(NC(=O)c3ccc(C(F)(F)F)cc3)sc2c1
HT29 colon
  growth: 97.9%
SNB-19 CNS
  growth: 101%
U251 CNS
  growth: 100%
PC-3 prostate
  growth: 108%
UACC-62 melanoma
  growth: 99.1%
SK-MEL-28 melanoma
  growth: 105%

## COc1cccc(-c2nn(-c3ccccc3)cc2-c2ccnc(N3CCN(C(=O)c4ccccc4)CC3)c2)c1
HT29 colon
  growth: 87.2%
SNB-19 CNS
  growth: 85.5%
PC-3 prostate
  growth: 46.6%
SK-MEL-5 melanoma
  growth: 49.8%
LOX IMVI melanoma
  growth: 87.5%
SK-MEL-28 melanoma
  growth: 84.2%
SK-MEL-2 melanoma
  growth: 89%

## CN(C)CCCOc1c2ccc(Cl)cc2nc2c1oc1ccc(Cl)cc12
HT29 colon
  growth: -77.6% (active)
SNB-19 CNS
  growth: 24.5%
U251 CNS
  growth: -66% (active)
PC-3 prostate
  growth: 23.2%
SK-MEL-5 melanoma
  growth: -19.3% (active)
LOX IMVI melanoma
  growth: -77.2% (active)
SK-MEL-28 melanoma
  growth: 4.58% (active)

## CC(C)(C)Nc1nc2c(OCCc3ccccc3)cccn2c1-c1ccccc1Cl
HT29 colon
  growth: -47.3% (active)
SNB-19 CNS
  growth: 18.4%
U251 CNS
  growth: -44.7% (active)
PC-3 prostate
  growth: -40% (active)
SK-MEL-5 melanoma
  growth: -92.5% (active)
UACC-62 melanoma
  growth: -42.1% (active)
LOX IMVI melanoma
  growth: -96% (active)
SK-MEL-28 melanoma
  growth: 0.829% (active)
SK-MEL-2 melanoma
  growth: -76.2% (active)

## CN(C)CCCOc1c2ccccc2nc2c1oc1ccc(Cl)cc12
HT29 colon
  growth: -43.4% (active)
SNB-19 CNS
  growth: 16.1%
U251 CNS
  growth: 16.7%
PC-3 prostate
  growth: 5.23% (active)
SK-MEL-5 melanoma
  growth: -16% (active)
UACC-62 melanoma
  growth: -49.7% (active)
LOX IMVI melanoma
  growth: -85.1% (active)
SK-MEL-28 melanoma
  growth: 9.1% (active)
SK-MEL-2 melanoma
  growth: 9.55% (active)

## C=CCSc1ccc2c(c1)C(N1CCNCC1)=Nc1ccccc1O2
HT29 colon
  growth: 44.2% [8.25 µM]
SNB-19 CNS
  growth: 82.7% [8.25 µM]
U251 CNS
  growth: 61.3% [8.25 µM]
PC-3 prostate
  growth: 66.9% [8.25 µM]
SK-MEL-5 melanoma
  growth: 85.5% [8.25 µM]
UACC-62 melanoma
  growth: 91.6% [8.25 µM]
SK-MEL-2 melanoma
  growth: 92.3% [8.25 µM]

## CNC(=O)c1cc(-c2ccc(NC(=O)Nc3ccc(N4CCN(C)CC4)c(C(F)(F)F)c3)cc2)nc2cccnc12
HT29 colon
  growth: -89.3% (active)
SNB-19 CNS
  growth: -79.4% (active)
U251 CNS
  growth: -94.2% (active)
PC-3 prostate
  growth: -90.6% (active)
SK-MEL-5 melanoma
  growth: -96.6% (active)
UACC-62 melanoma
  growth: -83.8% (active)
SK-MEL-28 melanoma
  growth: -92.2% (active)
SK-MEL-2 melanoma
  growth: -80.7% (active)

## COc1ccc(C(=O)c2cc(C(=O)/C=C/c3c(Cl)cccc3Cl)c3cc(C)ccn23)cc1
HT29 colon
  growth: 103%
SNB-19 CNS
  growth: 98.8%
U251 CNS
  growth: 100%
PC-3 prostate
  growth: 91.3%
UACC-62 melanoma
  growth: 94%
SK-MEL-28 melanoma
  growth: 108%
SK-MEL-2 melanoma
  growth: 101%

Reference: PubChem BioAssay (NCI)
